Screening data (PubChem)
The entries come from a sample that favours hits as a whole.
LmPK inhibitor: LmPK (Leishmania mexicana) enzyme inhibition; Q27686; purified LmPK, Kinase-Glo ATP luminescence, 1 h; Potency, µM (highest dose often 57.5 µM), for inactives: top-dose activity change, negative = inhibition, usual class: inhibitors; actives 0.37% (n = 290,000); active = well fitted curve in the direction sought with a large enough effect; inconclusive = small, poorly fitted or top-dose-only effect, or another doubt; inactive = no such curve, though single readings can be large; an effect the other way counts as inactive or inconclusive; note: potency is the fitted concentration of half-maximal effect; % is set by controls: 0 for no effect and ±100 for the full control effect
Target sequence (Q27686 whole entry, looked up): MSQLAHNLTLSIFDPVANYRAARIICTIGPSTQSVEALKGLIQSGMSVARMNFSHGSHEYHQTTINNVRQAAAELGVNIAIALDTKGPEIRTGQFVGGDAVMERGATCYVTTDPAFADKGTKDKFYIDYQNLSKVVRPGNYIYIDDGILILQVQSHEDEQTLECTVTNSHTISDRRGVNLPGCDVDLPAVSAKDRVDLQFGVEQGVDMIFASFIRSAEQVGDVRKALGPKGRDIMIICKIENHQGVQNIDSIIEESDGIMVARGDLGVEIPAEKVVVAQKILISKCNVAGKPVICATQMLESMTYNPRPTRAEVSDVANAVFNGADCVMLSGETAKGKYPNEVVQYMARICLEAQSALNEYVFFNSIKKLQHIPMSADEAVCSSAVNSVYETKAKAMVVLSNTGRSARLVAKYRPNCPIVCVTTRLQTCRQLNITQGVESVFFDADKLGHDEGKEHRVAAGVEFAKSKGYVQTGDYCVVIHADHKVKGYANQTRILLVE
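Pyruvate kinase activity monitored as ATP production (luciferase luminescence). Conditions: 0.1 nM enzyme, 0.5 mM PEP, 0.1 mM ADP, 1 h, RT; normalized against uninhibited and no-enzyme wells.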
SARS PLpro yeast: blocks SARS-CoV papain-like protease in a yeast assay. S. cerevisiae expressing SARS-CoV PLpro, growth rescue. Potency, µM (top dose mostly 32.9 µM), without a hit: top-dose activity, positive = growth rescue, most hits filed as activators. actives 0.19% (n = 330,000). AID 485353; note: potency is the fitted concentration of half-maximal effect; 0% is about no effect; nearly all actives have a fitted effect of over 55% in size
Cycloheximide cs: affects cycloheximide protein synthesis inhibition readout, counter-screen; cell reporter, cycloheximide protein synthesis inhibition counterscreen; max response, %; actives 12% (n = 300,000); AID 2314; in the data active = max response mostly above about 13%, no sharp cut-off; inactive = mostly below about 14%; note: read at 38.3 µM for the half of the compounds with a filed dose; 0% is about no effect
Shiga toxin inh: inhibitors of Shiga toxin in Vero cells. actives 9.2% (n = 290,000). Vero cells, Shiga toxin protein synthesis inhibition reporter. inhibition, % at 38.7 µM; in the data active = inhibition mostly above about 28%, no sharp cut-off; inactive = mostly below about 43%; note: 0% is about no effect
Tb PYK inh: inhibitors of Trypanosoma brucei pyruvate kinase. TbPYK enzyme, Kinase-Glo Plus ATP luminescence, 45 min. AID 624173. Q57TT1. actives 0.12% (n = 410,000). Potency, µM (highest dose often 76.8 µM), for inactives: top-dose activity, negative = inhibition, hits mostly inhibitors; active = well fitted curve in the direction sought with a large enough effect; inconclusive = small, poorly fitted or top-dose-only effect, or another doubt; inactive = no such curve, though single readings can be large; an effect the other way counts as inactive or inconclusive; note: potency is the fitted concentration of half-maximal effect; % is set by controls: 0 for no effect and ±100 for the full control effect; nearly all actives have a fitted effect of over 50% in size
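Readout: single end-point luminescence (Kinase-Glo Plus, 10 min). Reaction conditions were TbPYK/substrate plus 130 uM ADP, 45 min at RT, pH 7.2 TEA buffer. No-enzyme wells served as controls, and data were normalized before concentration-response fitting.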
NS1 function inh: influenza NS1 inhibition | Potency, µM (series often up to 46.1 µM), without a hit: at the highest dose activity, positive = more growth | actives 0.4% (n = 270,000); note: potency is the fitted concentration of half-maximal effect; actives are rising curves; nearly all actives have a fitted effect of over 50% in size
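Compounds were scored for reversing the slow growth caused by influenza A NS1 in S. cerevisiae, measured by optical density at 600 nm. Assay medium contained 2% galactose at pH 6.0; NS1-free yeast of the same strain were the positive control.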
An asterisk follows results filed as active; ? = inconclusive; / = no result given; [ ] = dose if it differs, or a comment. Unless noted, calls come from the whole dose curve.

SMILES	LmPK inhibitor	SARS PLpro yeast	Cycloheximide cs	Shiga toxin inh	Tb PYK inh	NS1 function inh
CCOC(=O)c1c(C)[nH]c(C)c1S(=O)(=O)N(C)CC(=O)Nc1ccc(C)cc1C	/	/	/	/	4.3%	/
CCOC(=O)c1ccc(Nc2ncnc3ccccc23)cc1	-9.9%	-8.6%	46.3*	47.6	-0.5%	/
Cc1cc2oc(C(=O)Nc3cccc(-c4nc5ccccc5o4)c3)c(C)c2cc1Cl	/	/	/	/	2.6%	/
COc1ccc(OC)c(NC(=O)CC2SC(=Nc3ccc(F)cc3)N(CCC3=CCCCC3)C2=O)c1 (centres undefined)	5.1%	11.1%	12.5*	-0.8	-9.1%	14.7%
O=C(O)c1csc(-c2ccc(Cl)cc2)n1	-0.3%	-0.1%	1.7	-5.9	2.5%	/
COc1ccc(-n2nc(C(=O)NCC(=O)N3CCCCC3)c3ccccc3c2=O)c(OC)c1	4.0%	-3.0%	17.9*	32.7	-0.2%	-15.7%
COc1ccc(C(=O)Nc2cc(C)on2)cc1	-13.5%	-1.5%	27.0*	46.9	-0.2%	-15.5%
COC(=O)c1ccc(OC)c(CN2C(=O)N(c3ccc(C(C)=O)cc3)S(=O)(=O)c3ccccc32)c1	/	/	/	/	1.3%	/
COc1ccc(N=C2SCC(c3ccccc3)=NN2C)cc1	1.2%	-1.3%	28.9*	31.9	-2.1%	-8.3%
C[C@@H]1CN([C@@H](C)CO)C(=O)CCCn2nncc2CO[C@H]1CN(C)C(=O)Nc1ccc(-c2cccs2)cc1	/	/	/	/	-8.4%	/
Cc1ccc(/C=N/NC(=O)c2ccccc2OCc2cccc(Br)c2)o1	1.9%	-15.0%	15.2*	-9.2	-5.8%	0.1%
CCNC(=S)NCc1ccco1	-6.5%	-9.3%	-3.4	11.2	-1.2%	9.4%
Cn1c(CNC(=O)CSc2nc(-c3cccc(Cl)c3)nc3cc(=O)[nH]n23)nc2ccccc21	/	/	/	/	0.0%	/
O=C(CNS(=O)(=O)c1ccccc1)N1CCc2ccccc2C1	6.3%	/	34.8*	/	-4.3%	0.3%
O=C(Cc1ccccc1)Nc1nc(-c2cccc([N+](=O)[O-])c2)cs1	-4.1%	14.4%	-4.4	-8.9	1.1%	8.8%
Cc1nn(-c2cccc(Cl)c2)c(Cl)c1/C=N/NC(=O)c1cccs1	0.6%	9.4%	29.2*	58.3*	-4.0%	2.4%
CN(C(=O)c1ccc(NC(=O)C2CCCN(C(=O)OC(C)(C)C)C2)cc1)C1CCC1 (centres undefined)	/	11.2%	/	/	11.1%	/
c1ccc(COn2nnc3ccccc32)c(COn2nnc3ccccc32)c1	7.6%	-15.9%	-0.5	-6.4	-17.9%	-60.7%
Cc1ccc(O)c(N=Cc2cccs2)c1	0.9%	-45.6%	29.2*	38.0*	2.6%	-9.7%
NC(=O)c1ccsc1NC(=O)Cc1ccc([N+](=O)[O-])cc1	-1.3%	-0.5%	30.8*	32.5	3.0%	/
O=C(C1=C[C@@H](c2csc3ccccc23)C[C@@H](OCc2ccc(CO)cc2)O1)N1CCOCC1	5.6%	-0.8%	10.8*	-6.5	0.1%	4.8%
O=S(=O)(Nc1cc(O)cc2cccnc12)c1ccc(Cl)s1	/	/	-10.8	-14.0	/	/
Cc1ccc(Cc2c(-c3ccc(F)cc3)nc3c(C)cc(Br)cn23)cc1	/	/	/	/	0.5%	/
Cc1ccc2oc(=O)n(CCCOc3ccccc3C)c2c1	-0.6%	-0.9%	15.7*	44.8*	5.3%	-6.2%
COc1cccc(-c2cc(C(F)(F)F)nc(-n3nc(C)c(Br)c3C)n2)c1	/	/	/	/	3.0%	/
SMILES	LmPK inhibitor	SARS PLpro yeast	Cycloheximide cs	Shiga toxin inh	Tb PYK inh	NS1 function inh
Cc1cccc(NC(=O)CN(C)S(=O)(=O)c2cccs2)c1	-5.8%	-4.0%	15.5*	100.7*	-3.9%	-8.6%
CCCCC(=O)Nc1nnc(S(=O)(=O)N(CC)c2ccc(OC)cc2)s1	4.4%	7.9%	-0.8	3.2	1.7%	6.9%
CC1=CC(=O)C=C(C)C1=NOC(=O)/C=C\c1ccccc1	-0.5%	-12.3%	-4.2	-2.5	2.4%	4.3%
O=c1c2cc(N3CCOCC3)ccc2[nH]c(=S)n1CC1CCCO1 (centres undefined)	-15.1%	0.4%	10.0	54.3*	-8.5%	4.7%
O=C(CSc1ccccc1)NCCc1ccccc1	0.9%	2.1%	36.6*	43.9*	-0.7%	5.3%
COc1cccc(CCNC(=O)c2cc(COc3cccc(OC)c3)on2)c1	/	/	/	/	0.1%	/
CCc1c(C)nc2cc(-c3ccc(OC)cc3)[nH]n2c1=O	11.9%	0.3%	32.4*	130.4*	8.6%	3.0%
O=C(N[C@@H](Cc1ccccc1)C(=O)NC1CCCCCC1)c1ccco1	-3.7%	-0.2%	52.5*	98.3*	-3.7%	-0.4%
N#Cc1cncc(C#Cc2ccccc2)c1	4.0%	0.7%	8.8*	17.2	5.6%	-44.5%
Cc1ccc(CCNC(=O)NCc2noc3ccc(C)cc23)cc1	/	/	/	/	-2.8%	/
O=C1C(=O)N(C2CCN(C(=O)c3ccccc3F)CC2)CCN1Cc1ccc(F)cc1	/	/	/	/	1.6%	/
CCCCn1c(N)c(N(CCOC)C(=O)c2ccc(F)c(S(=O)(=O)N3CCOCC3)c2)c(=O)[nH]c1=O	/	-5.4%	/	/	-0.3%	/
Cc1nn(CC(=O)NCc2ccc(F)cc2)c2ccccc12	/	/	/	/	0.3%	/
COC(=O)c1sc2cccc(F)c2c1S(=O)(=O)Nc1ccc(N(C)C)cc1	/	/	/	/	-10.6%	/
CN(CC(=O)N1CCCCCC1)S(=O)(=O)c1ccccc1	-7.4%	-5.0%	34.5*	68.5*	-3.0%	3.1%
O=C(Nc1cccc2cccnc12)c1ccc(Br)cc1Br	1.2%	-2.8%	-3.2	/	-8.3%	-11.1%
COc1cccc(C(=O)Nc2ncc3c(n2)CC(C)CC3=O)c1 (centres undefined)	-8.8%	-5.8%	39.7*	71.2*	6.0%	-4.8%
COc1cccc(OCc2cc(C(=O)N(C)Cc3nc(C)cs3)no2)c1	-5.8%	-3.1%	55.6*	107.6*	-0.2%	-2.4%
CCCCN(C(=O)c1cc(-c2ccncc2)nc2ccccc12)c1c(N)n(CC(C)C)c(=O)[nH]c1=O	/	4.1%	/	/	-1.7%	/
C=CCNC(=O)N1CCc2nc(-c3ccccc3)c3c(c2C1)CO[C@@H](C)C3	3.6%[11.5 µM]	/	/	/	/	/
CCOC(=O)c1c(C)[nH]c(C2=NNC(=Nc3cccc(Cl)c3)SC2)c1C	-0.9%	-39.9%	-3.4	3.6	/	-2.5%
COc1ccc2cc(-c3csc(-c4cccnc4)n3)ccc2c1	-4.5%	-0.4%	26.3*	73.7	-1.7%	?
CCS(=O)(=O)N1N=C(c2cccc(NS(C)(=O)=O)c2)CC1c1ccc(C)cc1 (centres undefined)	-1.9%[11.5 µM]	1.1%	27.5*	31.1	0.2%	/
COC(=O)c1ccc2c(c1)C(=O)/C(=C/c1ccc(O)cc1)O2	11.0%	-2.5%	20.4	64.6*	-4.3%	3.4%
CCOC(=O)c1nn(-c2ccc3ccccc3c2)cc1O	-2.1%	-3.3%	39.0*	108.4*	3.7%	/
